Assay outcomes from PubChem BioAssay.
This is a sample that favours compounds with a hit; in the whole collection about 3.4% have one here.
GPR151 activ: activators of human GPR151 | actives 1% (n = 650,000) | PathHunter beta-arrestin GPR151 cells, luminescence | Q8TDV0 | activation, % at 11.2 µM; in the data active = activation above about 4.9%
TEAD-YAP block: TEAD-YAP interaction inhibition; HEK-TIYL cells, TEAD-Gal4/YAP UAS-luciferase luminescence; inhibition, % at 9.12 µM; actives 1.4% (n = 640,000); AID 1259422; in the data active = inhibition above about 32%
FBW7 act: activators of human E3 ligase FBW7. AlphaScreen FBW7–phospho-cyclin E peptide binding, activator screen. Q969H0. actives 0.13% (n = 650,000). AID 1259310. normalized activity (activation), % at 26.1 µM; in the data active = normalized activity above about 1.9%;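 also: purified mutant Fbw7 with reduced substrate affinity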
MITF inh: inhibitors of human MITF; AlphaScreen MITF homodimerization, bead proximity signal; inhibition, % at 2.6 µM; actives 0.91% (n = 650,000); in the data active = inhibition above about 50%
Target sequence (O75030 whole entry, looked up): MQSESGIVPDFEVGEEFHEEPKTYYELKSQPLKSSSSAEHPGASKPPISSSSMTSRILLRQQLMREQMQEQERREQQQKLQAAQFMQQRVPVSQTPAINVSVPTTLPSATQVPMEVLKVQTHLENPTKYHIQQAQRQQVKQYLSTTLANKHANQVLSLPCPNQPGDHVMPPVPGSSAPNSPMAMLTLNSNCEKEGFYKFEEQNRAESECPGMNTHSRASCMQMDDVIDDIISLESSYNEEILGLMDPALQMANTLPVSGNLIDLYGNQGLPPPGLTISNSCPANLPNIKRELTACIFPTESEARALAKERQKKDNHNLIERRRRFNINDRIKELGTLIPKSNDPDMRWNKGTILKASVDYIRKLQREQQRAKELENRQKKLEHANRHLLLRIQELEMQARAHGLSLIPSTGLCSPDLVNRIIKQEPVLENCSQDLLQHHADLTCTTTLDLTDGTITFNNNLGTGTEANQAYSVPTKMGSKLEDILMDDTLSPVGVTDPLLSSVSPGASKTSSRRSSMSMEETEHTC
Numbers stand for hits; – = inactive.

SMILES	GPR151 activ	TEAD-YAP block	FBW7 act	MITF inh
O=C(Cn1nc(-c2ccccc2)c2ccccc2c1=O)c1ccccc1	–	–	–	–
O=C(N/N=C/c1cc([N+](=O)[O-])cc([N+](=O)[O-])c1O)c1ccncc1	–	–	–	–
COc1ccc2nc(NC(=O)c3ccoc3C)sc2c1	–	59	–	–
Cc1ccc2nc(-c3ccc(N)cc3)sc2c1	–	86	–	–
COCC(C)NC(=O)c1ccc([N+](=O)[O-])cc1Cl (stereo not given)	–	–	–	–
C=CCNc1nc2c(c(=O)n(C)c(=O)n2C)n1CCCCCC	–	47	–	–
c1ccc(CCNc2nccn3c(-c4ccsc4)cnc23)nc1	–	50.1	–	–
Cc1ccc(C)c(NC(=O)c2c(O)c3ccccc3n(C)c2=O)c1	–	–	–	–
O=c1c2cccc3c2c(nn1CCN1CCCCC1)-c1ccccc1-3	–	80	–	–
Cc1ccc(/C=N/NC(=O)CNC(=O)c2ccccc2Br)cc1	–	47	–	–
COCCCNC(=O)c1cc2c(=O)n3cccc(C)c3nc2n1C	–	56	–	–
CSc1ccccc1Nc1ncnc2c1cnn2-c1cccc(C)c1	–	60	–	–
Cc1nc(C)c(C(=O)N2CCN(Cc3csc(-c4ccccc4)n3)CC2)s1	–	40	–	–
O=C(NCc1ccc(F)cc1)c1cnc(N2CCN(c3ccccn3)CC2)c2ccccc12	–	–	–	–
COc1ccc(-n2ncnc2-c2cccc(-n3ncc4cc(Nc5ccccc5F)ccc43)c2)cc1	–	38	–	–
O=C1/C(=C/C=C/c2ccco2)CCC/C1=C\C=C\c1ccco1	–	–	–	64.4
COCCCNC(=O)c1ccc2c(c1)nc(C)n2-c1cc(C)ccc1OC	–	55.6	–	–
Cc1nc(NC(C)c2ccccc2)cc(-c2ccccn2)n1 (stereo not given)	–	36.1	–	–
Cc1ccc2nc(Nc3cccc(C(=O)Nc4ccc(O)cc4)c3)nc(-c3ccccc3)c2c1	–	50	–	–
CC(=O)c1cccc(-c2cnc3ccc(NCc4cccs4)nn23)c1	–	–	–	–
COc1ccc(-c2noc(C3CCCN(C(=O)c4c(OC)cccc4OC)C3)n2)cc1 (stereo not given)	–	47	–	–
CCNC(=O)c1cc2c(=O)n3cccc(C)c3nc2n(Cc2ccco2)c1=N	–	58	–	–
Cc1cc(C(=O)NNC(=O)CC(NC(N)=O)c2ccc(Cl)cc2)c(C)o1 (stereo not given)	–	–	–	–
Cc1c(C(=O)O)cccc1-c1ccc(/C=C(\C#N)C(=O)NCc2ccco2)o1	–	–	–	–
Cc1cccc(C)c1NC(=O)c1cc2c(=O)n3ccccc3nc2n1C	–	37	–	–
SMILES	GPR151 activ	TEAD-YAP block	FBW7 act	MITF inh
COc1ccc(OC)c(N2C(N)=C(C#N)C(c3ccc(OC)c(O)c3)C3=C2CCCC3=O)c1 (stereo not given)	–	–	–	–
C=CCOc1ccc(C(Nc2ccccn2)c2ccc3cccnc3c2O)cc1 (stereo not given)	–	86	–	55
N#Cc1ccccc1NC(=O)CSc1nnc(-c2ccccc2)o1	–	–	–	–
Clc1cccc(CSc2ccc3nnc(-c4cccnc4)n3n2)c1	–	–	–	–
CN(C)c1ccc(/C=C(\C(N)=O)c2nc3ccccc3[nH]2)cc1	–	83	–	–
OC1CCC(Nc2nccn3c(-c4ccc5c(c4)OCO5)cnc23)CC1 (stereo not given)	–	–	1.9	–
COc1cc(OC)cc(C2=NC3(CCC(C)CC3)NC2=O)c1 (stereo not given)	–	–	4.2	–
COCCNc1nccn2c(-c3ccccc3CO)cnc12	–	–	–	–
N/C(=N\OC(=O)c1sc2ccccc2c1Cl)c1ncon1	–	40.0	–	–
Cc1nc(N)sc1C(=O)N/N=C/c1c(Cl)ccc(Cl)c1Cl	–	–	2.5	–
CCOC(=O)c1c2c(n(C)c1CN(C)C)C(=O)C(=O)c1ccc(Br)cc1-2	–	96	–	–
CCN(CC)c1ccc(N=Cc2c(O)[nH]c(=S)[nH]c2=O)cc1	–	–	–	51
CN1CCN(c2cc(-c3ccccc3)nc(-c3ccccn3)n2)CC1	–	–	–	–
Oc1ccccc1-c1nc2cnccn2c1NCc1ccc2c(c1)OCO2	–	57.3	–	–
CCC(Nc1ccc(Br)cc1)C(=O)N/N=C/c1ccc(O)cc1O (stereo not given)	–	76	–	–
Cc1nc(C#N)c(N/N=C/c2ccccc2Br)o1	–	–	–	–
Cc1cc(C)nc(SCC(=O)Nc2nnc(SCc3ccccc3)s2)n1	–	–	–	–
CC(=O)c1ccc(N2C(=O)/C(=C3/C(=O)N(C(C)=O)c4ccccc43)SC2=S)cc1	–	–	–	–
O=C(Nn1cnc2ccccc2c1=O)c1ccc(F)cc1	–	–	–	–
N#Cc1ccc(-c2ccccc2)nc1SCc1ccccc1F	–	43.0	–	–
COc1ccc(OCC(=O)Nc2ccc(-c3cc4ccccc4oc3=O)c(C)c2)cc1	–	–	–	–
O=C(CSc1nc2ccccc2c(=O)n1CCCN1CCCCC1)Nc1ccccc1Cl	–	–	–	–
